This is an account of results in PubChem BioAssay.

The target of experiment [1] is Albumin (Bos taurus) (UniProt P02769). The experiment can be described thus: bovine serum albumin binders on microarray, profiling panel, artefact control for SMM control protein annotation, biochemical, small-molecule microarray, Alexa647 label, 635/667 nm fluorescence (AID 1118).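 Further: score merges 667 nm emission intensity and signal-to-noise per printed compound spot.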 The settings on record: BSA-A647 binding, fluorescence 635 nm, higher = more signal.
Albumin (Bos taurus), sequence (P02769 whole entry, looked up): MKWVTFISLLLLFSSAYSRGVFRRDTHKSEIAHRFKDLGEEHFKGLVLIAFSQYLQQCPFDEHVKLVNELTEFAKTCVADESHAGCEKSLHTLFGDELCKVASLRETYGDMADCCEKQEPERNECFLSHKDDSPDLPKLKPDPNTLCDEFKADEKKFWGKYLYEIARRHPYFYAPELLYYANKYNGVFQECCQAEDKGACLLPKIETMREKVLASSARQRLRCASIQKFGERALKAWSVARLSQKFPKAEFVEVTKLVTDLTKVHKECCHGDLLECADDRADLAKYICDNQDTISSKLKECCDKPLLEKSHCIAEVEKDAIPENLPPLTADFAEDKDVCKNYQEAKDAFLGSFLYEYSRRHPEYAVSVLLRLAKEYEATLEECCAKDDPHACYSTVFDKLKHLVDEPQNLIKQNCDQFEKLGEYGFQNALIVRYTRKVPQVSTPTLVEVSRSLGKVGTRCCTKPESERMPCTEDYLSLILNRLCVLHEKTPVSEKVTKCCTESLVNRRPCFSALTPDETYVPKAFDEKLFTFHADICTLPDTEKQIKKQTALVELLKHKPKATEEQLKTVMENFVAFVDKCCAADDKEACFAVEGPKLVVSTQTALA
The nature of experiment [2]: small-molecule microarray binders of probe aXIP, primary screen, biochemical, NeuroSMM set, 635/667 nm fluorescence (AID 1119).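 Further: probe is the protein aXip251-270 applied at 1 µg/mL to compound-printed slides; binding of probe to printed compounds measured as 667 nm fluorescence plus signal to noise.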 To be noted: higher = more signal, called active from +8 up or from −8 down.
The nature of experiment [3]: small-molecule binders of probe aNOTCH3, primary screen, biochemical, small-molecule microarray, 635/667 nm fluorescence (AID 1120).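 Further: probe is a biotin-tagged antibody raised against NOTCH3 rather than NOTCH3 protein; score merges spot fluorescence near 667 nm with spot signal to noise.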 To be noted: higher = more signal.
Experiment [4] is described as follows: small-molecule binders of probe aNOTCH2, primary screen, biochemical, small-molecule microarray, 635/667 nm fluorescence (AID 1121).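 Further: score merges feature fluorescence read at 667 nm with its signal to noise.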 The settings on record: higher = more signal.
The target of experiment [5] is Carbonic anhydrase 2 (Homo sapiens) (UniProt P00918). The experiment can be described thus: CAII small-molecule binders, profiling panel, biochemical, small-molecule microarray, Alexa647-labelled CAII (AID 1122). The settings on record: CAII-A647 binding fluorescence, higher = more signal.
The nature of experiment [6]: COS7 lysate on small-molecule microarray, probe aHis, 635 nm (AID 1123).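 Further: z-score combines 667nm fluorescence intensity with signal-to-noise per printed compound spot.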 The settings on record: COS7 cell lysate, fluorescence, higher = more signal.
Experiment [7] is described as follows: compound binding in COS7 lysate, probe aLAP1, primary screen, cell lysate, small-molecule microarray (AID 1124).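 Further: lysate comes from COS7 cells expressing LAP1 and is applied at 0.3 µg/mL; score merges spot fluorescence near 667 nm with signal-to-noise over triplicate slides.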 To be noted: probe aLAP1, fluorescence, higher = more signal.
Experiment [8] deals with Sam68 (KHDRBS1). In words: Sam68 small-molecule binders, primary screen, biochemical, small-molecule microarray, 635 nm fluorescence (AID 1125).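 Further: score merges 667 nm channel intensity with signal to noise over triplicate slides.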 To be noted: small-molecule microarray binding, higher = more signal.
Experiment [9] concerns Chordin-like protein 2 (CHRDL2). The experiment can be described thus: CHRDL2 small-molecule binders, primary screen, biochemical, small-molecule microarray, 635 nm fluorescence (AID 1126).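 Further: printed compound slides probed with Chrdl2 protein at 4 µg/mL for 1 h at 4 C; score merges 667 nm emission intensity with signal to noise over three replicate slides.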 To be noted: small-molecule microarray binding, fluorescence 635 nm; higher = more signal.
Experiment [10] deals with Concanavalin-A (Canavalia ensiformis) (UniProt P02866). In words: ConA small-molecule binders, primary screen, artefact control for SMM control protein annotation, biochemical, small-molecule microarray, Alexa647 label, 635 nm (AID 1127).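 Further: z combines 667 nm emission intensity with signal-to-noise across three replicate slides.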 To be noted: ConA-A647 binding fluorescence, higher = more signal.
Concanavalin-A (Canavalia ensiformis), sequence (P02866 whole entry, looked up): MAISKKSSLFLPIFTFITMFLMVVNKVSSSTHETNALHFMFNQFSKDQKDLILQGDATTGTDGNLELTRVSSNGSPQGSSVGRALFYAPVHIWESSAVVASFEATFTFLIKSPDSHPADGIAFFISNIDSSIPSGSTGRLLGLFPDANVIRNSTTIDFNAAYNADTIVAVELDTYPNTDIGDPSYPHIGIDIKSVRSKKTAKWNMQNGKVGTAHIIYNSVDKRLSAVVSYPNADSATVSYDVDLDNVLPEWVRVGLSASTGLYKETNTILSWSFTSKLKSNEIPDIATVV
Experiment [11] can be described thus: anti-His antibody binders, primary screen, artefact control for SMM control protein annotation, biochemical, small-molecule microarray, 635 nm fluorescence (AID 1128).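 Further: score merges feature fluorescence with signal-to-noise for each printed compound spot.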 To be noted: anti-His Alexa647 antibody binding, higher = more signal.
Experiment [12] concerns Human papillomavirus type 1a E7 protein (residues 1-88). The experiment can be described thus: HPV1a E7 small-molecule binders, primary screen, biochemical, small-molecule microarray, residues 1-88, 635 nm (AID 1129). To be noted: small-molecule microarray binding, fluorescence 635 nm; higher = more signal.
Experiment [13] has as its target Focal adhesion kinase 1 (Homo sapiens) (UniProt Q05397). The experiment can be described thus: small-molecule microarray binders of FAK, primary screen, biochemical, 635/667 nm fluorescence, BSA, DTT (AID 1130).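 Further: composite of spot emission at 667 nm and signal to noise over triplicate slides.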 The settings on record: PTK2 binding, 635 nm fluorescence, higher = more signal.
Experiment [14] deals with Fibrinogen (Alexa647-labelled). In words: fibrinogen binders on compound microarrays, profiling panel, artefact control for SMM control-protein annotation, biochemical, small-molecule microarray, 635/667 nm fluorescence (AID 1131).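 Further: z-score merges 667 nm fluorescence with per-spot signal-to-noise over triplicate slides.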 To be noted: fibrinogen-A647 binding fluorescence, higher = more signal.
The target in experiment [15] is Follistatin (Homo sapiens) (UniProt P19883). The experiment can be described thus: follistatin binders on small-molecule microarrays, primary screen, biochemical, small-molecule microarray, 635/667 nm fluorescence (AID 1132). To be noted: FST binding, 635 nm fluorescence, higher = more signal.
Follistatin (Homo sapiens), sequence (P19883 whole entry, looked up): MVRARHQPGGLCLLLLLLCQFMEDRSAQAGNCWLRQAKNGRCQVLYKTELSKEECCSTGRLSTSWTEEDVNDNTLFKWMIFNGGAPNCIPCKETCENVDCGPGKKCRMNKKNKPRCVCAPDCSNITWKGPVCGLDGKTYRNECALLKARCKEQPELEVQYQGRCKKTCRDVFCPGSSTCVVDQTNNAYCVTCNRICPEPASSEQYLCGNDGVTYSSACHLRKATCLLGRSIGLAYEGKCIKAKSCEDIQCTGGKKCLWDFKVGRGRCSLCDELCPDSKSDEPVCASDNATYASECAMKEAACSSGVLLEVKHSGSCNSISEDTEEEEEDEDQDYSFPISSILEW
In experiment [16] the target is Fibroblast growth factor 2 (Homo sapiens) (UniProt P09038). In words: FGF2 binders on small-molecule microarrays, primary screen, biochemical, small-molecule microarray, 635/667 nm fluorescence (AID 1133). The settings on record: small-molecule microarray binding, FGF2, fluorescence 635/667; higher = more signal.
Fibroblast growth factor 2 (Homo sapiens), sequence (P09038 whole entry, looked up): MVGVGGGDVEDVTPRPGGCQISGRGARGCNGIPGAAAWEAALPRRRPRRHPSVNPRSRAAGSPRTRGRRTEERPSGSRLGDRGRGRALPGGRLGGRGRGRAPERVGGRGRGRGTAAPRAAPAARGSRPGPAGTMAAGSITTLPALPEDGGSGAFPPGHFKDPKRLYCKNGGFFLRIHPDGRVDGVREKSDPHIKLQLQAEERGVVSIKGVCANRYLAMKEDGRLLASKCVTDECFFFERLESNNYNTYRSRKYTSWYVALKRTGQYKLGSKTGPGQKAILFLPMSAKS
Experiment [17] can be described thus: mitochondrial membrane potential change in A549 cells, profiling panel, cell-based, JC-1 fluorescence, basal, 24 h, 100 nL (AID 1138).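 Further: A549 lung adenocarcinoma cells under basal conditions with no added stimulus; test concentration not given here.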 The settings on record: higher = more signal.
Experiment [18] relates to Lefty1. In words: Lefty1 binders on small-molecule microarrays, primary screen, biochemical, small-molecule microarray, 635/667 nm fluorescence (AID 1139). To be noted: small-molecule microarray binding, fluorescence 635/667; higher = more signal.
The test system of experiment [19] is wheat germ agglutinin (Triticum aestivum), Alexa647-labelled. In words: wheat germ agglutinin binders on compound microarrays, profiling panel, artefact control for SMM control-protein annotation, biochemical, small-molecule microarray, 635/667 nm fluorescence (AID 1140).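 Further: score merges 667 nm feature emission with signal to noise over triplicate slides.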 The settings on record: WGA-A647 binding, 635 nm fluorescence, higher = more signal.
For experiment [20], the target named is Luciferin 4-monooxygenase (Photinus pyralis) (UniProt P08659). The experiment can be described thus: firefly luciferase enzyme inhibitors, primary screen, biochemical, luminescence, purified enzyme, 2006 set (AID 1141).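 Further: cell-free assay with purified firefly luciferase at 100 ng per well in PBS; test concentration not given here.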 The settings on record: SteadyGlo luminescence, 30 min, higher = more signal, called active from +8 up or from −8 down.
Luciferin 4-monooxygenase (Photinus pyralis), sequence (P08659 whole entry, looked up): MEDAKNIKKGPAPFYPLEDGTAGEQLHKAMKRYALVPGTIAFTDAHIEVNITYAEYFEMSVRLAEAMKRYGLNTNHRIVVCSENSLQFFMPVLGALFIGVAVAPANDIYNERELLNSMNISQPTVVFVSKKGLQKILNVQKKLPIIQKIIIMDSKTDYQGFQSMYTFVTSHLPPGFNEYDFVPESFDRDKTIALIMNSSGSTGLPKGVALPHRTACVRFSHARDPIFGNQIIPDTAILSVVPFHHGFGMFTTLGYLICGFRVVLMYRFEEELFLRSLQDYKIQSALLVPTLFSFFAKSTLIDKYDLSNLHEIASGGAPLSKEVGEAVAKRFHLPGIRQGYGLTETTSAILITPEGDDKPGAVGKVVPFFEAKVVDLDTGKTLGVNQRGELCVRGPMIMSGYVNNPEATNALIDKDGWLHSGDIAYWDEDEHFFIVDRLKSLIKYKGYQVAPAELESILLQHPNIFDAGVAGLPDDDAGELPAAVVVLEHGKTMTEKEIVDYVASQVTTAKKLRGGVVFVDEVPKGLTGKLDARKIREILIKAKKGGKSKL

Calls of active or inactive are those of the source.

Focal adhesion kinase 1 (Homo sapiens), sequence (Q05397 whole entry, looked up): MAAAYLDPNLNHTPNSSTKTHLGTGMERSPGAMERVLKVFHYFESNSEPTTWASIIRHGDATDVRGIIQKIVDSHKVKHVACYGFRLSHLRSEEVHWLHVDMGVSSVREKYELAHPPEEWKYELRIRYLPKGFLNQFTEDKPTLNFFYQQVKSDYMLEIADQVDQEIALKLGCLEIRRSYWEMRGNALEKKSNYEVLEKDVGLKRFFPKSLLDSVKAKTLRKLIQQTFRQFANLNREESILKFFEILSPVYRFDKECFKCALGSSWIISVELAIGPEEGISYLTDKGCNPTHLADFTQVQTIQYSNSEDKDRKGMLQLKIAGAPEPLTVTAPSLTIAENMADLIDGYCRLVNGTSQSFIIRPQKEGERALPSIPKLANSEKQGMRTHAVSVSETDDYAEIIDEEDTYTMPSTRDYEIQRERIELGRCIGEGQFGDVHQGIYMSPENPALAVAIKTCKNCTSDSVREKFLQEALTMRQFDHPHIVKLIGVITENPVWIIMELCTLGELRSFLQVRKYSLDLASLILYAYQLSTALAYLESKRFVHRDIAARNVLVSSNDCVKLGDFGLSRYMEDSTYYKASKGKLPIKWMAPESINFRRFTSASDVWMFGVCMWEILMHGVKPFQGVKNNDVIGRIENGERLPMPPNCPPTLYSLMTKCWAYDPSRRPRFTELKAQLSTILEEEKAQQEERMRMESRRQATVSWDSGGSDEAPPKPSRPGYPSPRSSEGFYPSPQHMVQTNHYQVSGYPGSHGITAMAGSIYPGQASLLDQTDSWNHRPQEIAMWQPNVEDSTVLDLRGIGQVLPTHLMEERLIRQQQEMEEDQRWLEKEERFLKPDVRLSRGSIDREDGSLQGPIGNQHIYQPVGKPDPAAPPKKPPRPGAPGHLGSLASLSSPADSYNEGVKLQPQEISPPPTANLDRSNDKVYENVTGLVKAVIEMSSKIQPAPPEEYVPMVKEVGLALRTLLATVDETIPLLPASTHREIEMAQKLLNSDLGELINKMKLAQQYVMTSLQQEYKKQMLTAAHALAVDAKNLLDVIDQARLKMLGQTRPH

Regarding `COC(=O)C1(C)C=C2C(=C(c3ccccc3)C(=O)C2C)CN1` (stereo not given), the composite z-score in [1] was 0.226; in experiment [3], -0.128; in [4], 0.0633; in experiment [5], 0.479; in [6], 0.895; in experiment [7] it was -0.368. Further, the composite z-score in [8] is -0.999; in experiment [9] it was -0.368; in experiment [10] it was -1.06; in experiment [11], 1.57; in [12], 0.0147; in experiment [13], 0.0183. The composite z-score was 0.494 in experiment [14]; -0.882 in [15]; -0.253 in experiment [16]; -1.5 in [18]; 0.264 in experiment [19]. The composite Z-score in experiment [2] is -0.107 (inactive). The z-score is -0.353 in experiment [17] and 1.89 (inactive) in experiment [20].

For the molecule `COc1ccccc1CN1C(=O)c2ccccc2[C@@]2(Cc3ccccc3N(C(C)C)C2=O)[C@@H]1c1ccc(CO)cc1`, the composite z-score was 0.282 in [1]; -0.0581 in experiment [3]; -0.117 in experiment [4]; -0.0384 in [5]; 0.209 in [6]; 0.21 in experiment [7]. In addition, the composite z-score in experiment [8] was -0.067; in experiment [9] it was -0.381; in experiment [10], 0.262; in experiment [11], -0.166; in [12] it was -0.263; in experiment [13], -0.0604. Moreover, the composite z-score is -0.586 in experiment [14]; -0.13 in [15]; -0.609 in [16]; -0.404 in experiment [18]; 0.57 in experiment [19]. Besides, the composite Z-score in [2] is 0.0371 (inactive). Also, the z-score is 0.427 in experiment [17] and -1.08 (inactive) in experiment [20].

As to `COCCOC(=O)N1C(=O)[C@@]2(c3cc(C#CC4(O)CCCCCC4)ccc31)[C@H](C(=O)N1CCN(c3ncccn3)CC1)[C@H]1C(=O)O[C@H](c3ccccc3)[C@H](c3ccccc3)N1[C@@H]2c1ccc(OCCO)cc1`, the composite z-score in experiment [1] was 0.408; in [3] it was 0.178; in experiment [4] it was -0.112; in [5] it was 0.375; in [6], 0.714; in experiment [7], 0.857. For the same molecule, the composite z-score in experiment [8] was determined as 1.3; in [9], 0.659; in [10], 1.18; in experiment [11], 2.08; in [12] it was 1.2; in experiment [13], 0.289. The composite z-score in experiment [14] was found to be 0.889; in [15], 1.29; in experiment [16] it was 1.35; in [18] it was 0.637; in experiment [19], 1.09. In experiment [2], the composite Z-score is -0.108 (inactive). The z-score in experiment [17] was -1.34; in experiment [20] it was -2.19 (inactive).

Regarding `CCCNC(=O)OC[C@H]1O[C@H](CCON=CC[C@@H]2C=C[C@H](OC(C)=O)[C@@H](COC(C)=O)O2)C=C[C@@H]1Oc1ccc(OC)cc1`, the composite z-score was 0.619 in experiment [1]; 0.0131 in experiment [3]; -0.14 in experiment [4]; -0.0893 in experiment [5]; 0.0884 in experiment [6]; 0.394 in experiment [7]. For the same molecule, the composite z-score in experiment [8] was determined as 0.911; in [9] it was 0.593; in experiment [10], 0.0162; in [11], 0.731; in [12], 0.535; in [13], 0.474. The composite z-score was 0.733 in experiment [14]; 0.461 in experiment [15]; 0.693 in [16]; 0.561 in [18]; 0.462 in [19]. Moreover, in experiment [2], the composite Z-score is -0.263 (inactive). Besides, the z-score in experiment [17] was -1.16; in experiment [20], 0.985 (inactive).

With `[N-]=[N+]=NCc1ccccc1[C@@H]1OC(c2ccc(OCCCO)cc2)=N[C@]1(Cc1ccccc1)C(=O)N1CCOCC1`, the composite z-score in experiment [1] was 0.923; in experiment [3], 0.387; in experiment [4], 0.34; in [5] it was 0.514; in experiment [6], 3.06; in experiment [7], 0.827. The composite z-score came to 1.32 in [8]; 0.766 in experiment [9]; 1.16 in [10]; 2.32 in [11]; 1.11 in experiment [12]; 0.373 in [13]. Also, the composite z-score was 0.998 in experiment [14]; 1.15 in experiment [15]; 0.593 in experiment [16]; 0.115 in experiment [18]; 1.26 in experiment [19]. The composite Z-score in [2] was 0.0976 (inactive). Moreover, the z-score in [17] was 1.23; in experiment [20], -0.633 (inactive).

Turning to `O=C(NN=C1C[C@@H](O)[C@@H](O)[C@@H]2[C@@H]3C(=O)N(c4cccc(Oc5ccccc5)c4)C(=O)[C@@H]3CC[C@H]12)OCc1ccccc1`, the composite z-score is 0.724 in experiment [1]; -0.0204 in experiment [3]; -0.204 in experiment [4]; -0.0039 in experiment [5]; 1.82 in experiment [6]; 0.122 in [7]. For the same molecule, the composite z-score is -0.406 in experiment [8]; 0.0071 in experiment [9]; 0.186 in experiment [10]; 1.22 in [11]; 0.116 in [12]; -0.294 in experiment [13]. The composite z-score in [14] is 0.906; in experiment [15], 0.165; in [16], 0.237; in experiment [18], 0.168; in [19] it was 0.557. The composite Z-score in experiment [2] was -0.558 (inactive). The z-score in experiment [17] is -1.25; in experiment [20] it was 1.26 (inactive).
